Data published in PubChem BioAssay AID1663 (Broad Institute, 2009).
Out of some 300,000 compounds screened, about 660 (0.22%) were called active. The sample holds actives, similar compounds and a random draw of the others, so the mix is not that of the screen.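 How the source made its calls: active means mean replicate score, as percent of positive control, at or above 50; inconclusive means mean below 50 but at least one replicate at or above 50; inactive means mean and every replicate below 50.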

test: inhibitors of platelet dense granule secretion, primary screen, cell-based, MLPCN, human platelets (AID 1663); settings: human platelet-rich plasma, SFLLRN dense granule ATP release, luminescence; active compounds read high;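 compounds screened at 7.5 µM in platelet-rich plasma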

| SMILES | inhibition |
| --- | --- |
| COc1ccc(-n2cc(-c3ccccc3)c3c(=S)nc[nH]c32)cc1 | 5.15% (inactive) |
| CCOC(=O)/C(N=Nc1cc(C(=O)O)cc(C(=O)O)c1)=C(\O)CCl | 10.2% (inactive) |
| Cn1c(=O)n(CCc2ccccc2)c(=O)c2c1nc1n2CCCN1c1ccccc1 | -2.86% (inactive) |
| Cc1onc(C(=O)Nc2ccc3c(c2)OCO3)c1[N+](=O)[O-] | 75.7% (active) |
| COc1cc(OC)cc(-c2nnc(SCC(=O)Nc3ccc(C(=O)O)cc3)s2)c1 | -1.66% (inactive) |
| COc1cc2ccccc2cc1C(=O)Nc1nc(C)c(C(C)=O)s1 | -6.84% (inactive) |
| Cc1ccnc(NC(=O)c2ccoc2C)c1 | 50.8% (active) |
| Cc1ccc(OCC(=O)Oc2ccccc2[N+](=O)[O-])cc1 | -2.97% (inactive) |
| CCN(CC(=O)Nc1ccc(C)c(S(=O)(=O)N(C)C)c1)Cc1ccccc1 | 2.21% (inactive) |
| O=C(Nc1ccn(Cc2ccccc2)n1)c1n[nH]c([N+](=O)[O-])c1Cl | 0.241% (inactive) |
| CCN1C(=NCc2ccc(OC)cc2)N[C@@H](CCc2ccccc2)[C@H](C(=O)NCc2ccc(OC)cc2)[C@H]1C | 9.74% (inactive) |
| O=S(=O)(Nc1ncccn1)c1ccc(NS(=O)(=O)c2cccc(Cl)c2Cl)cc1 | 1.24% (inactive) |
| Cn1c(-c2ccco2)nc2cc3ccccc3cc21 | 66.2% (active) |
| COc1ccc(C(C)=O)cc1CN1C(=O)NC2(CCCCC2C)C1=O (centres undefined) | -14.5% (inactive) |
| COc1ccc(C(=O)N2CCCC(C(=O)c3ccccc3OC)C2)cc1OC (centres undefined) | 2.76% (inactive) |
| Cc1ccnc(NC(=O)CNC(=O)c2ccccc2)c1 | -2.51% (inactive) |
| CCOc1ccc(C(=O)Nc2ccc(S(=O)(=O)NCC3CCCO3)cc2)cc1OCC (centres undefined) | -1.27% (inactive) |
| COCCN(CCOC)c1nc(N)c2c(N)nc3c(c2c1C#N)CC(=O)N3Cc1ccc(Cl)cc1 | -8.74% (inactive) |
| CN(C)NC(=O)C(NC(=O)c1ccc(N)cc1)C12CC3CC(CC(C3)C1)C2 (centres undefined) | -0.607% (inactive) |
| Cc1sc2ncn(CC(=O)NCCCC(=O)N(C)Cc3ccccc3)c(=O)c2c1C | 10.8% (inactive) |
| CCCCC(=O)Nc1ccccc1N1CCN(c2ccc(F)cc2)CC1 | 2.05% (inactive) |
| CCn1c(SC(C)C(=O)Nc2ccc(N3CCOCC3)cc2)nnc1-c1ccco1 (centres undefined) | -6.89% (inactive) |
| CC(=O)c1nnn(-c2ccc(Cl)cc2C#N)c1C | -27.7% (inactive) |
| COc1ccc(/C(C)=N/NC(=O)c2ccc3nc[nH]c3c2)cc1 | 8.86% (inactive) |

| SMILES | inhibition |
| --- | --- |
| O=[N+]([O-])c1ncc(Br)cc1Nc1ccccc1 | -1.96% (inactive) |
| COc1cc(/C=N/Nc2nn3cnnc3c3ccccc23)cc(OC)c1OC | 11.5% (inactive) |
| COc1cccc(C(=O)Nc2ccc(N3CCN(C(=O)c4ccco4)CC3)cc2)c1 | -47.4% (inactive) |
| CC(=O)CCS(=O)(=O)c1ccc(C)c(C)c1 | 3.49% (inactive) |
| COc1ccc(C2=NS(=O)(=O)N(C)C(C(=O)N(C)Cc3ccccc3)=C2)cc1 | 0.338% (inactive) |
| COc1cccc(C(C(=O)NC2CCCC2)N(C(=O)c2ccco2)c2cccc(C(C)=O)c2)c1OC (centres undefined) | -1.88% (inactive) |
| Nc1nonc1-n1nnc(C(=O)N/N=C/c2ccc(Cl)cc2)c1-c1ccc2c(c1)OCO2 | 2.68% (inactive) |
| COc1ccc(-c2nc(N)sc2C2(O)C(=O)Nc3c(Br)cc(F)cc32)cc1OC (centres undefined) | 7.83% (inactive) |
| COc1ccc(C2CC(=O)Nc3sc(=N)c4c(N)c(C#N)c(N)nc4c32)cc1OC (centres undefined) | 92.7% (active) |
| CCOC(=O)c1ccc(NC(=O)Cn2cnc3cc(C)c(C)cc32)cc1 | 9.16% (inactive) |
| Cc1nn(CC(=O)NCC2CCCO2)c(=O)c2cc3ccccc3n12 (centres undefined) | -4.75% (inactive) |
| COC(=O)/C=C\C(=O)Nc1cccc([N+](=O)[O-])c1 | 73% (active) |
| O=C(CSc1nnc(SCc2ccc(F)cc2)s1)Nc1ccc(C(=O)O)cc1 | 65.9% (active) |
| COC(=O)c1c(NC(=O)c2ccccc2F)sc2c1C(C(=O)OC)CC2 (centres undefined) | 2.31% (inactive) |
| COc1ccccc1OCc1ccc(C(=O)N2CCN(C)CC2)o1 | -1.97% (inactive) |
| O=C(CN1CCOCC1)N1CCCc2c1c(=O)oc1ccc(OCc3ccccc3)cc21 | -1.74% (inactive) |
| O=C(N/N=C/c1ccccn1)c1cccc(NC(=O)c2ccc(Cl)cc2)c1 | 1.55% (inactive) |
| COc1ccc(S(=O)(=O)NCCCc2ccccc2)cc1 | 16% (inactive) |
| O=C1NNC(c2ccccc2)=N/C1=C\c1ccc(Cl)cc1 | -15.9% (inactive) |
| COc1ccc(C(=O)OCC(=O)NC(=O)CCSc2ccccc2)cc1 | -1.32% (inactive) |
| CCOC(=O)/C=C/c1ccc(C(F)(F)F)cc1S(=O)(=O)NC(C)(C)C | 0.739% (inactive) |
| CCCCc1ccc(S(N)(=O)=O)cc1 | 5.59% (inactive) |
| C=CCN(C(=O)Nc1ccc2c(c1)nc(C)n2C)c1ccccc1 | 3.61% (inactive) |
| COc1ccc(NC(=O)c2cc(-c3ccc(C)cc3)on2)cc1 | 7.98% (inactive) |

| SMILES | inhibition |
| --- | --- |
| Cc1nn(C)c(Cl)c1CN1CCC(Oc2ccc(C(=O)N3CCCC3)cc2)CC1 | 0.366% (inactive) |
| COc1cc2c(cc1OC)CN(CC(=O)Nc1ccc(F)cc1)CC2 | 7.57% (inactive) |
| CCC1CCCCN1C(=S)Nc1ccc(S(=O)(=O)Nc2ncccn2)cc1 (centres undefined) | -1.83% (inactive) |
| COc1ccc(C(=O)NC2CC2)cc1OC1CCN(C/C=C/c2ccccc2)CC1 | -4.81% (inactive) |
| COc1ccc(NC(=O)/C(Cl)=C(/Cl)S(=O)Cc2ccc(C)cc2)cn1 (centres undefined) | 59% (active) |
| [O-][N+]12CCCCC1CCCC2CO (centres undefined) | 4.81% (inactive) |
| O=C(Nc1nnc(C2CC2)s1)c1ccccn1 | -0.73% (inactive) |
| Cc1cccc(N2CC(C)Cn3c2nc2c3c(=O)n(CC(=O)OCc3ccccc3)c(=O)n2C)c1 (centres undefined) | 55.7% (active) |
| COC(C[C@@H](O)[C@H](C)[C@H](O)COCc1ccccc1)OC | -0.14% (inactive) |
| COc1ccc(NC(=O)CC(NC(C)c2ccccc2)C(=O)O)cc1 (centres undefined) | -14.9% (inactive) |
| COC(=O)c1sc(NC(=O)c2ccc(OC)cc2OC)nc1C | 57.3% (active) |
| CCOC(=O)C1C(c2ccc(O)cc2)NC(=O)NC1(O)C(F)(F)F (centres undefined) | -5.44% (inactive) |
| COc1cc2c(cc1OC)/C(=C/C(=O)c1ccc(NC(C)=O)cc1)NCC2 | 55.3% (active) |
| CCCCn1c(N)c(N(CCC(C)C)C(=O)c2ccc(COc3ccccc3)o2)c(=O)[nH]c1=O | -0.548% (inactive) |
| Cc1nc2cc(NC(=O)Nc3cccc(F)c3)ccc2n1C | 56.5% (active) |
| CCOC(=O)c1cc2cc3ccccc3cc2oc1=O | 8.56% (inactive) |
| COC(=O)[C@@]12CCCN1[C@H](c1ccc(-c3ccc(F)cc3)c(OC)c1)[C@H]1C(=O)N(C)C(=O)[C@H]12 | 0.984% (inactive) |
| COc1ccc(C(=O)Nc2cccc(NC(=O)c3ccc(OC)cc3OC)n2)c(OC)c1 | 10.1% (inactive) |
| COc1ccc(-c2cn3ccc(C)cc3n2)cc1 | 64.2% (active) |
| O=C(c1ccco1)N1CCN(C(=O)c2ccc(COc3ccc(F)cc3)o2)CC1 | 60.5% (active) |
| Cc1ccc(NS(=O)(=O)c2ccc(C(=O)NCCCN3CCOCC3)cc2)cc1 | -3.44% (inactive) |
| CCc1cc(CNC(=O)CC2C(=O)NCCN2CC2CCCCC2)on1 (centres undefined) | 4.79% (inactive) |
| Cc1ccc(C)c(OCCC(=O)OCC(=O)N2CCN(c3ccccc3)CC2)c1 | -18.4% (inactive) |
| C/C(=N\N=C(N)N)c1ccc(Cl)cc1 | -7.88% (inactive) |

| SMILES | inhibition |
| --- | --- |
| OC(c1nc2ccccc2[nH]1)C(O)C(O)C(O)c1nc2ccccc2[nH]1 (centres undefined) | -3.4% (inactive) |
| CCOc1ccc(/C(O)=C2\C(=O)C(=O)N(c3ccc(OC)cc3)C2c2ccccc2[N+](=O)[O-])cc1 (centres undefined) | 14.9% (inactive) |
| CC(=O)Nc1ccc(CN2CCC(Oc3ccc(C(=O)N4CCCC4)cc3)CC2)cc1 | -7.89% (inactive) |
| CCN1CCN(C(=O)c2ccc(CN(c3ccc(C)c(C)c3)S(C)(=O)=O)cc2)CC1 | 3.03% (inactive) |
| CC(C)(CNCC(O)c1ccccc1)N1CCOCC1 (centres undefined) | 1.36% (inactive) |
| C=CCn1c(C)cc(C(=O)CN2C(=O)c3ccccc3C2=O)c1C | 6.9% (inactive) |
| CC1(c2ccc(Cl)cc2Cl)NC(=O)N(CC(=O)Nc2cccnc2Cl)C1=O (centres undefined) | -2.12% (inactive) |
| CCN(CC(=O)NCc1cccs1)S(=O)(=O)c1ccc(NC(C)=O)cc1 | -21.6% (inactive) |
| Cc1c(C(=O)NCCN2CCOCC2)sc2nc(-c3ccc(F)cc3)cn12 | 10.4% (inactive) |
| Cc1cccc(Cn2c(N3CCN(c4ccccc4)CC3)nc3c2c(=O)n(C)c(=O)n3C)c1 | 1.96% (inactive) |
| CC(C(=O)NC1CCCCC1)N1C(=O)c2cccc3cccc1c23 (centres undefined) | 7.75% (inactive) |
| COc1ccc(/C=N/NC(=O)c2ccccc2)cc1OS(=O)(=O)c1ccccc1 | 2.24% (inactive) |
| CC(C)(C)c1cc[n+](-c2[nH]c(=O)sc2/C=N/N=C(\[O-])c2ccccc2)cc1 | 3.87% (inactive) |
| C/C=C/C(=O)OCC(=O)Nc1ccc(F)cc1Cl | 1.87% (inactive) |
| COc1ccc(-c2cc(-c3ccc(N)cc3)nc(N)c2C#N)cc1OC | 0.00483% (inactive) |
| Cc1nn(CC(=O)Nc2ccc3c(c2)OCO3)c(C)c1[N+](=O)[O-] | 11.1% (inactive) |
| CC1CCCCN1S(=O)(=O)c1ccc(S(=O)(=O)N(CC(=O)Nc2ccccc2)Cc2cccs2)cc1 (centres undefined) | 50.6% (active) |
| CCCCNC(=O)C1(c2ccc(OC)cc2)CCOCC1 | 4.45% (inactive) |
| COc1cccc(C(=O)NNC(=O)c2cccc(F)c2)c1 | -6.44% (inactive) |
| O=C(CN(C(=O)c1nsc(Cl)c1Cl)c1cccc(F)c1)NC1CCCC1 | -4.29% (inactive) |
| COc1cccc(C(=O)c2cc3ccc(O)cc3oc2=O)c1 | 69.5% (active) |
| COC(=O)CN1C(=O)C(C)(C)Oc2ccc(C(=O)Nc3cccc(OC)c3)cc21 | -3.5% (inactive) |
